Measurements published in PubChem BioAssay.
For part of these data: Measured potencies and affinities stand elsewhere. The source made the active and inactive calls. Unless noted, the rule behind the calls is not given here.

Columns and labels:
[1] = antimalarial activity against Dd2 strain (AID 2302;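 active = growth inhibition above 50% at the single 2 µM test dose, taken to imply half-maximal potency below 2 µM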;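 note: 0% = DMSO untreated growth and 100% = chloroquine plus artemisinin killed control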); settings: P. falciparum Dd2 in RBCs, LDH growth readout, 72 h; at 2 µM; active compounds read high
[2] = HepG2 cytotoxicity, primary screen, cytotoxicity control for P. falciparum antimalarial project, cell-based, ATP luminescence (AID 2303;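 active = inhibition above 50%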;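 note: 0% = DMSO wells and 100% = digitonin-killed cells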); settings: HepG2 viability, 24-48 h, at 10 µM, active compounds read high
[3] = molecular target: L-lactate dehydrogenase (Plasmodium falciparum (isolate CDC / Honduras)) (UniProt Q27743); assay: PfLDH activity inhibition – cell lysate, 3D7 strain, counter-screen for P. falciparum growth inhibition project (AID 2304);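 note: 0% = vehicle and 100% = reference inhibitor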; settings: P. falciparum 3D7 crude extract, LDH APAD/NBT absorbance; at 2 µM; active compounds read high
[4] = inhibition of 3D7 malaria parasite growth – strain 3D7 (AID 2306);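 note: 0% = DMSO wells and 100% = chloroquine plus artemisinin control wells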; settings: P. falciparum 3D7 erythrocytic growth, LDH absorbance, 72 h; at 2 µM; active compounds read high
[5] = molecular target: Calcium-dependent protein kinase 1 (Plasmodium falciparum (isolate 3D7)) (UniProt P62344); assay: PfCDPK1 kinase inhibitors, biochemical, TCAMS library (AID 1159585; cut-off not given, nearly all actives have IC50 up to about 0.98 µM;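 note: inhibitors leave more ATP so luminescence rises with inhibition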); settings: recombinant PfCDPK1, Kinase-Glo ATP depletion luminescence
[6] = molecular target: Plasmodium falciparum protein kinase 6 (PK6, PF3D7_1337100) (UniProt Q8IDW1); assay: PfPK6 kinase inhibitors, biochemical, TCAMS library (AID 1159586); settings: recombinant PfPK6, Kinase-Glo ATP depletion luminescence
[7] = molecular target: Protein kinase 7 (PK7), Plasmodium falciparum 3D7 (PF3D7_0213400) (UniProt Q7YTF7); assay: inhibition of Plasmodium PK7 catalytic activity – biochemical, TCAMS antimalarial set, Kinase-Glo luminescence (AID 1159587); settings: recombinant PfPK7, Kinase-Glo ATP depletion luminescence
[8] = molecular target: Calcium-dependent protein kinase 4 (Plasmodium falciparum (isolate 3D7)) (UniProt Q8IBS5); assay: PfCDPK4 kinase inhibitors, biochemical, TCAMS library (AID 1159588; cut-off not given, nearly all actives have IC50 up to about 0.91 µM); settings: recombinant PfCDPK4, Kinase-Glo ATP depletion luminescence
Chain of Calcium-dependent protein kinase 4 (Plasmodium falciparum (isolate 3D7)) (Q8IBS5 whole entry, looked up): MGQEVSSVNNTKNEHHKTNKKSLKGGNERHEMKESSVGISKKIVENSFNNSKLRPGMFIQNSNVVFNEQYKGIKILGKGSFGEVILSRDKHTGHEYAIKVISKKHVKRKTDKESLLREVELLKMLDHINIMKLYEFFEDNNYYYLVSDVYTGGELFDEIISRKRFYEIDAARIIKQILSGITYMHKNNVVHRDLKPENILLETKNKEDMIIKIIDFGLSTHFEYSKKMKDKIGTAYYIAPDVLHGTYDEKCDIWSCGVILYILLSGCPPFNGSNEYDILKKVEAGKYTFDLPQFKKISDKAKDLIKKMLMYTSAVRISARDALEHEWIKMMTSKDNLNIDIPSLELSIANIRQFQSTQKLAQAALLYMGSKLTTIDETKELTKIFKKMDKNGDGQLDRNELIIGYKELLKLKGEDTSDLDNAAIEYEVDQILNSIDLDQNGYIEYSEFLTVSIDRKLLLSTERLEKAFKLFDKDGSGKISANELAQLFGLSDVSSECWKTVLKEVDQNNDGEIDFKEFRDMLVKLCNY

Chain of Plasmodium falciparum protein kinase 6 (PK6, PF3D7_1337100) (Q8IDW1 1-305): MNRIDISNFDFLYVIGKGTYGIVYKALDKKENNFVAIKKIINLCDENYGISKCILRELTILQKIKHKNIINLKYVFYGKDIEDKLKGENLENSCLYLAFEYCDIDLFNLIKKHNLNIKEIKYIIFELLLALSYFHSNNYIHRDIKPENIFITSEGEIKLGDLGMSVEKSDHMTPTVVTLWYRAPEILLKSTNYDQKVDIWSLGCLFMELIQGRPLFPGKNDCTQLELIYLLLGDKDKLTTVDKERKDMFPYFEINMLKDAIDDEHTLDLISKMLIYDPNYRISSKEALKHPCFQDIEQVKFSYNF
Chain of Protein kinase 7 (PK7), Plasmodium falciparum 3D7 (PF3D7_0213400) (Q7YTF7 1-343): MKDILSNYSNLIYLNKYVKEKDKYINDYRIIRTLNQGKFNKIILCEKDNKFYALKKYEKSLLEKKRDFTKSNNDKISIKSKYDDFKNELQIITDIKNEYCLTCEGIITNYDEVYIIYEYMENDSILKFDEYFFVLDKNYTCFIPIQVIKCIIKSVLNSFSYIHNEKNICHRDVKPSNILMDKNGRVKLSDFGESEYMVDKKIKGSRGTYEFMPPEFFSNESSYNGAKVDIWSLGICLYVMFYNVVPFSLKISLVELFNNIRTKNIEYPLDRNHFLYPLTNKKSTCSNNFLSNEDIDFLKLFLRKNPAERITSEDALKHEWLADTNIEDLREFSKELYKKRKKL
Chain of Calcium-dependent protein kinase 1 (Plasmodium falciparum (isolate 3D7)) (P62344 whole entry, looked up): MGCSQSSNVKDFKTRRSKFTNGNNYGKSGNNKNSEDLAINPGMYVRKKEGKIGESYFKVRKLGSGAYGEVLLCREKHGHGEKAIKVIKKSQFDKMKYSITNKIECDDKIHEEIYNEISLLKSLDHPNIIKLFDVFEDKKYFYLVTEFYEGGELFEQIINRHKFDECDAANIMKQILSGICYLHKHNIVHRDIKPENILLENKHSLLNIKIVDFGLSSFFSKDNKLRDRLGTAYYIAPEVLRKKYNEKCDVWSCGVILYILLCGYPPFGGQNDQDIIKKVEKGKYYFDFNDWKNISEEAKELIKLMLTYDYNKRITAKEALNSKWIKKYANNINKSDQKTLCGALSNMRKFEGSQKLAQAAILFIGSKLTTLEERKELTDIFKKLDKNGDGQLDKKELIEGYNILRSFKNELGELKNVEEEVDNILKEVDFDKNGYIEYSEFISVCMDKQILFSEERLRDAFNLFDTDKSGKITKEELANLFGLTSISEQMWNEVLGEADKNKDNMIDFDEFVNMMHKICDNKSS
Chain of L-lactate dehydrogenase (Plasmodium falciparum (isolate CDC / Honduras)) (Q27743 whole entry, looked up): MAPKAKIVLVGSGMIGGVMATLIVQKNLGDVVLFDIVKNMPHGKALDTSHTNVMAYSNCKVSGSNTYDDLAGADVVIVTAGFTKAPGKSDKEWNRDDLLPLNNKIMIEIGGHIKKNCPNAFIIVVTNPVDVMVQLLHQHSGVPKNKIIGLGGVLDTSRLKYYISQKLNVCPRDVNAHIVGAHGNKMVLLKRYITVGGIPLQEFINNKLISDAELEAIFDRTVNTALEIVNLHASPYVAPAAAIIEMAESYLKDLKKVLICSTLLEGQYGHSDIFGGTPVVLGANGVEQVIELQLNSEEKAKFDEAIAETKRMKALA

SMILES	growth inhibition [1]	inhibition [2]	inhibition [3]	growth inhibition [4]	outcome [5]	outcome [6]	outcome [7]	outcome [8]
CCCCCOc1ccc(C=NNc2nc(-c3ccccc3)cc(=O)[nH]2)cc1	86% (active)	0% (inactive)	-2% (inactive)	88% (active)	inactive	inactive	inactive	inactive
O=C(C1COc2ccccc2O1)N(CCCn1ccnc1)Cc1csc(-c2ccc(CNCc3ccccc3)cc2)n1 (centres undefined)	18% (inactive)	15% (inactive)	-1% (inactive)	100% (active)	inactive	inactive	inactive	inactive
CCNCc1ccc(-c2cccc(-c3nc4ccccc4[nH]3)c2)cc1	18% (inactive)	26% (inactive)	4% (inactive)	102% (active)	inactive	inactive	inactive	inactive
